In PubChem BioAssay (EPA / NIEHS) one finds outcome data, which are given here for five molecules.

The structures appear in SMILES notation. Results filed as inconclusive are left out. Active and inactive are the calls of the source. The calls were made as follows: active = hit-call score of the fitted dose curve at least 0.9, where 1 is the maximum; inconclusive = response in the unintended direction; inactive = score below 0.9.

Experiment [1] concerns the target human Phosphoinositide 3-kinase alpha (PI3Ka), PIK3CA (gene 5290) (UniProt P42336). The experiment can be described thus: NVS_ENZ_hPI3Ka: NovaScreen (NVS) Enzymatic Assay for human Phosphoinositide 3-kinase alpha (PI3Ka) (AID 2283196). The gist of the method:
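Enzyme activity as fluorescence after mobility-shift separation of substrate and product, 1 h reaction, recombinant human PI3Kα; concentration-response to 50 uM max for chemicals passing a 25 uM duplicate screen.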

The target of a further experiment is PPP2CA (gene 5515) (UniProt P67775). The experiment can be described thus: NVS_ENZ_hPPP2CA: NovaScreen (NVS) Enzymatic Assay for human Protein Phosphatase 2 Aatalytic subunit Alpha (PPP2CA) (AID 2283199). In short, it runs like this: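 Cell-free phosphatase activity: fluorescent substrate turnover by recombinant human enzyme, resolved by mobility shift at 1.33 h. Compounds passing the 25 uM duplicate primary screen were rerun in singleton series with a 50 uM top concentration.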

Experiment [2] deals with Tyrosine-protein phosphatase non-receptor type 11 (Homo sapiens) (UniProt Q06124). Nature of the experiment: NVS_ENZ_hPTPN11: NovaScreen (NVS) Enzymatic Assay for human Protein Tyrosine Phosphatase Non-receptor Type 11 (PTPN11) (AID 2283202). As for the experimental part:
NVS_ENZ_hPTPN11 is a biochemical, single-readout assay that uses extracted gene-proteins in a cell-free assay. Measurements were taken 0.5 hour after chemical dosing in a 384-well plate.NVS_ENZ_hPTPN11 is one of one assay component(s) measured or calculated from the NVS_ENZ_hPTPN11 assay. It is designed to make measurements of enzyme activity, a form of enzyme reporter, as detected with fluorescence intensity signals by Fluorescence and electrophoretic mobility shift technology.Data from the assay component NVS_ENZ_hPTPN11 was analyzed into 1 assay endpoint. This assay endpoint, NVS_ENZ_hPTPN11, was analyzed in the positive analysis fitting direction relative to DMSO as the negative control and baseline of activity. Using a type of enzyme reporter, loss-of-signal activity can be used to understand changes in the enzymatic activity as they relate to the gene PTPN11. Furthermore, this assay endpoint can be referred to as a primary readout, because this assay has produced multiple assay endpoints where this one serves a enzymatic activity function. To generalize the intended target to other relatable targets, this assay endpoint is annotated to the phosphatase intended target family, where the subfamily is non-receptor tyrosine phosphatase. […]

The target in experiment [3] is Tyrosine-protein phosphatase non-receptor type 12 (Homo sapiens) (UniProt Q05209). The experiment can be described thus: NVS_ENZ_hPTPN12: NovaScreen (NVS) Enzymatic Assay for human Protein Tyrosine Phosphatase Non-receptor Type 12 (PTPN12) (AID 2283204). The gist of the method:
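Single-concentration duplicates (25 uM) preceded singleton concentration-response up to 50 uM for chemicals passing threshold. Cell-free recombinant PTPN12 activity was read 1.33 h after dosing via fluorescence after mobility-shift separation; loss of signal versus DMSO.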

Experiment [4] deals with Tyrosine-protein phosphatase non-receptor type 13 (Homo sapiens) (UniProt Q12923). The experiment can be described thus: NVS_ENZ_hPTPN13: NovaScreen (NVS) Enzymatic Assay for human Protein Tyrosine Phosphatase Non-receptor Type 13 (PTPN13) (AID 2283205). In short, it runs like this:
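Screened first at a single 25 uM in duplicate; compounds passing the threshold (e.g. 30% inhibition) were rerun in concentration series, top 50 uM. Recombinant enzyme, fluorescent substrate, mobility-shift separation, 0.5 h read. Data fitted as inhibition relative to DMSO.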

Sequence of Tyrosine-protein phosphatase non-receptor type 12 (Homo sapiens) (Q05209 whole entry, looked up): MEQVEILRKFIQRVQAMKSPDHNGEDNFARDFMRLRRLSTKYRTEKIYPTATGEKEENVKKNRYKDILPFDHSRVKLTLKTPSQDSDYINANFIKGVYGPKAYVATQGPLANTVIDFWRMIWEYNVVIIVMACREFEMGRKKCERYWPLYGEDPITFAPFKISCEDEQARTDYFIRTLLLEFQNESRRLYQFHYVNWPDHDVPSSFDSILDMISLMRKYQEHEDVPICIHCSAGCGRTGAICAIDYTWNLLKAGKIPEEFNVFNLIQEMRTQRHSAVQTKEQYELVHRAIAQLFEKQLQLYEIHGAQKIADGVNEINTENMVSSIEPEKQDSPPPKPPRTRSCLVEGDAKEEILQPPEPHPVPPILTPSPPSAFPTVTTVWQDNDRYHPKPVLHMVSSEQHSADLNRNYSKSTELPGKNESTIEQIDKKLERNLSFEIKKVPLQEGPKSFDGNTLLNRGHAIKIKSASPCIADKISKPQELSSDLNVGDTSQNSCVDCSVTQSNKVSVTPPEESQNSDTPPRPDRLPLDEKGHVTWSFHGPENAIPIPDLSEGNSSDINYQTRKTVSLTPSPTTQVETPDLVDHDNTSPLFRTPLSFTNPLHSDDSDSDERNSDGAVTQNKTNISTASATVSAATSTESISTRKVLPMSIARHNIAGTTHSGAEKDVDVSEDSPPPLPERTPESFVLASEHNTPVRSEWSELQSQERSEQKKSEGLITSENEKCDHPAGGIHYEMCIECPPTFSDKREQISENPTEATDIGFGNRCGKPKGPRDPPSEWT
Sequence of PPP2CA (gene 5515) (P67775 whole entry, looked up): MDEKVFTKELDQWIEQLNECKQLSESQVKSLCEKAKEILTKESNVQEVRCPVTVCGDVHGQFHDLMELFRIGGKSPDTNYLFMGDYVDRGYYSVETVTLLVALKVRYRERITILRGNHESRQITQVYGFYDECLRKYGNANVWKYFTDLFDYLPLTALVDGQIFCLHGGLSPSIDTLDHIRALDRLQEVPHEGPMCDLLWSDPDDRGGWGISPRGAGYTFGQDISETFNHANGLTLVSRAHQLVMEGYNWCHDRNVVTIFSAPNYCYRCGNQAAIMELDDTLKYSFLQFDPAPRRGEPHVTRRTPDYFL
Sequence of human Phosphoinositide 3-kinase alpha (PI3Ka), PIK3CA (gene 5290) (P42336 whole entry, looked up): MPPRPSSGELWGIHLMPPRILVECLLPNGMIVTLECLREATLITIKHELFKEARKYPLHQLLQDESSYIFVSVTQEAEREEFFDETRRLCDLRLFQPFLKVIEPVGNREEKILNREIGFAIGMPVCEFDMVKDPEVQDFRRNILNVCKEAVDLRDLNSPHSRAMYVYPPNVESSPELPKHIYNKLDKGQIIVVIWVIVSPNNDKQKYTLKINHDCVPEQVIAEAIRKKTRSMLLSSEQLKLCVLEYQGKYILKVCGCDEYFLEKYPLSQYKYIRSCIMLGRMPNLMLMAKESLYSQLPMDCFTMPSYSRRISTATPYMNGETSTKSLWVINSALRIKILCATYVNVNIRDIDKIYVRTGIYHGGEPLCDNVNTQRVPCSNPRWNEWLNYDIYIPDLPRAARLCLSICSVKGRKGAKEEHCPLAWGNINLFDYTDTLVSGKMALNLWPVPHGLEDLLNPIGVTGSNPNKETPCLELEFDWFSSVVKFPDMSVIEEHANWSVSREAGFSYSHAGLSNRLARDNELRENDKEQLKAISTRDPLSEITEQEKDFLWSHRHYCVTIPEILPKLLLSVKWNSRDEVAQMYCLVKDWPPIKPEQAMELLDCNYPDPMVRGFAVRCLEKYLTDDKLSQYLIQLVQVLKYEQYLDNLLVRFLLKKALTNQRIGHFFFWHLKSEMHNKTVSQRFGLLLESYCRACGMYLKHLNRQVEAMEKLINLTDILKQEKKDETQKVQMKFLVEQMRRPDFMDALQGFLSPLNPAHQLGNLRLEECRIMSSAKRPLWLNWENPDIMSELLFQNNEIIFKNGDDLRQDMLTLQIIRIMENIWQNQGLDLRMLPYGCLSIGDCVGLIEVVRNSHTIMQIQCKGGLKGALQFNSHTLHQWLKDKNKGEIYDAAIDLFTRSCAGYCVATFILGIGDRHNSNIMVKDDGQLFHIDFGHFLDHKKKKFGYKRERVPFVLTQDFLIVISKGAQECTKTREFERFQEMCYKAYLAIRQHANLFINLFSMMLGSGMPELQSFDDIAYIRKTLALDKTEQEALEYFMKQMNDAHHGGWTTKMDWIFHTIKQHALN
Sequence of Tyrosine-protein phosphatase non-receptor type 11 (Homo sapiens) (Q06124 whole entry, looked up): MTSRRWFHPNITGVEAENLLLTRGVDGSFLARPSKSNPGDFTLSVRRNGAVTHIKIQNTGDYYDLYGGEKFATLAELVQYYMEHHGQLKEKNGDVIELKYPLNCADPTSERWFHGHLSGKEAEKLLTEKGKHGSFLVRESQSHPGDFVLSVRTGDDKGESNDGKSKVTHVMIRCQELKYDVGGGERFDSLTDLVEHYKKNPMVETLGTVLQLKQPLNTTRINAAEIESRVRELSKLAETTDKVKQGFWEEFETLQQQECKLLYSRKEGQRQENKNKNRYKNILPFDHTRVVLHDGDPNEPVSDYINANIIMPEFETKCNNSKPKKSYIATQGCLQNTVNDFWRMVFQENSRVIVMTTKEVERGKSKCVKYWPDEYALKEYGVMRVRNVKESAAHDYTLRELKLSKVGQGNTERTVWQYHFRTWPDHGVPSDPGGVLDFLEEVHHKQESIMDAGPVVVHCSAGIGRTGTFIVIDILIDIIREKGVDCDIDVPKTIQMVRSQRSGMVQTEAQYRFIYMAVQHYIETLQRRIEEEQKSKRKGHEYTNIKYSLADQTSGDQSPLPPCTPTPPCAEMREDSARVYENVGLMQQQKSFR

With `O=C(O)c1c(Cl)ccc2cc(Cl)cnc12`, in experiment [1], the molecule was classed as inactive.

Consider `N#CN=C1SCCN1Cc1ccc(Cl)nc1`, for which the call with PPP2CA (gene 5515) was inactive.

In the case of `CC(C)N1C(=O)c2ccccc2NS1(=O)=O`, the call in experiment [2] was inactive.

As for `CCCC(=NOCC)C1=C(O)CC(CC(C)SCC)CC1=O` (stereo unspecified), the molecule was called inactive in experiment [3] and in experiment [4].

Consider `CC(C)=CC1C(C(=O)OCc2coc(Cc3ccccc3)c2)C1(C)C` (stereo unspecified), for which the molecule was called inactive in experiment [3].
